Measured values as given in ChEMBL document CHEMBL1201862, “PubChem BioAssay data set” (2004).
Among all 220,000 compounds or so, about 2,400 (1.1%) were called active. Another 7% or so got no clear call; they are omitted. The rule behind the calls is not given here. Shown is part of a subset that was picked to be rich in actives.

target: Huntingtin (Homo sapiens) (UniProt P42858); assay: qHTS Multiplex Assay to Identify Dual Action Probes in a Cell Model of Huntington: Aggregate Formation (GFP). [Related pubchem assays: 1482, 1471 ]; assay type: functional
Sequence (P42858 whole entry): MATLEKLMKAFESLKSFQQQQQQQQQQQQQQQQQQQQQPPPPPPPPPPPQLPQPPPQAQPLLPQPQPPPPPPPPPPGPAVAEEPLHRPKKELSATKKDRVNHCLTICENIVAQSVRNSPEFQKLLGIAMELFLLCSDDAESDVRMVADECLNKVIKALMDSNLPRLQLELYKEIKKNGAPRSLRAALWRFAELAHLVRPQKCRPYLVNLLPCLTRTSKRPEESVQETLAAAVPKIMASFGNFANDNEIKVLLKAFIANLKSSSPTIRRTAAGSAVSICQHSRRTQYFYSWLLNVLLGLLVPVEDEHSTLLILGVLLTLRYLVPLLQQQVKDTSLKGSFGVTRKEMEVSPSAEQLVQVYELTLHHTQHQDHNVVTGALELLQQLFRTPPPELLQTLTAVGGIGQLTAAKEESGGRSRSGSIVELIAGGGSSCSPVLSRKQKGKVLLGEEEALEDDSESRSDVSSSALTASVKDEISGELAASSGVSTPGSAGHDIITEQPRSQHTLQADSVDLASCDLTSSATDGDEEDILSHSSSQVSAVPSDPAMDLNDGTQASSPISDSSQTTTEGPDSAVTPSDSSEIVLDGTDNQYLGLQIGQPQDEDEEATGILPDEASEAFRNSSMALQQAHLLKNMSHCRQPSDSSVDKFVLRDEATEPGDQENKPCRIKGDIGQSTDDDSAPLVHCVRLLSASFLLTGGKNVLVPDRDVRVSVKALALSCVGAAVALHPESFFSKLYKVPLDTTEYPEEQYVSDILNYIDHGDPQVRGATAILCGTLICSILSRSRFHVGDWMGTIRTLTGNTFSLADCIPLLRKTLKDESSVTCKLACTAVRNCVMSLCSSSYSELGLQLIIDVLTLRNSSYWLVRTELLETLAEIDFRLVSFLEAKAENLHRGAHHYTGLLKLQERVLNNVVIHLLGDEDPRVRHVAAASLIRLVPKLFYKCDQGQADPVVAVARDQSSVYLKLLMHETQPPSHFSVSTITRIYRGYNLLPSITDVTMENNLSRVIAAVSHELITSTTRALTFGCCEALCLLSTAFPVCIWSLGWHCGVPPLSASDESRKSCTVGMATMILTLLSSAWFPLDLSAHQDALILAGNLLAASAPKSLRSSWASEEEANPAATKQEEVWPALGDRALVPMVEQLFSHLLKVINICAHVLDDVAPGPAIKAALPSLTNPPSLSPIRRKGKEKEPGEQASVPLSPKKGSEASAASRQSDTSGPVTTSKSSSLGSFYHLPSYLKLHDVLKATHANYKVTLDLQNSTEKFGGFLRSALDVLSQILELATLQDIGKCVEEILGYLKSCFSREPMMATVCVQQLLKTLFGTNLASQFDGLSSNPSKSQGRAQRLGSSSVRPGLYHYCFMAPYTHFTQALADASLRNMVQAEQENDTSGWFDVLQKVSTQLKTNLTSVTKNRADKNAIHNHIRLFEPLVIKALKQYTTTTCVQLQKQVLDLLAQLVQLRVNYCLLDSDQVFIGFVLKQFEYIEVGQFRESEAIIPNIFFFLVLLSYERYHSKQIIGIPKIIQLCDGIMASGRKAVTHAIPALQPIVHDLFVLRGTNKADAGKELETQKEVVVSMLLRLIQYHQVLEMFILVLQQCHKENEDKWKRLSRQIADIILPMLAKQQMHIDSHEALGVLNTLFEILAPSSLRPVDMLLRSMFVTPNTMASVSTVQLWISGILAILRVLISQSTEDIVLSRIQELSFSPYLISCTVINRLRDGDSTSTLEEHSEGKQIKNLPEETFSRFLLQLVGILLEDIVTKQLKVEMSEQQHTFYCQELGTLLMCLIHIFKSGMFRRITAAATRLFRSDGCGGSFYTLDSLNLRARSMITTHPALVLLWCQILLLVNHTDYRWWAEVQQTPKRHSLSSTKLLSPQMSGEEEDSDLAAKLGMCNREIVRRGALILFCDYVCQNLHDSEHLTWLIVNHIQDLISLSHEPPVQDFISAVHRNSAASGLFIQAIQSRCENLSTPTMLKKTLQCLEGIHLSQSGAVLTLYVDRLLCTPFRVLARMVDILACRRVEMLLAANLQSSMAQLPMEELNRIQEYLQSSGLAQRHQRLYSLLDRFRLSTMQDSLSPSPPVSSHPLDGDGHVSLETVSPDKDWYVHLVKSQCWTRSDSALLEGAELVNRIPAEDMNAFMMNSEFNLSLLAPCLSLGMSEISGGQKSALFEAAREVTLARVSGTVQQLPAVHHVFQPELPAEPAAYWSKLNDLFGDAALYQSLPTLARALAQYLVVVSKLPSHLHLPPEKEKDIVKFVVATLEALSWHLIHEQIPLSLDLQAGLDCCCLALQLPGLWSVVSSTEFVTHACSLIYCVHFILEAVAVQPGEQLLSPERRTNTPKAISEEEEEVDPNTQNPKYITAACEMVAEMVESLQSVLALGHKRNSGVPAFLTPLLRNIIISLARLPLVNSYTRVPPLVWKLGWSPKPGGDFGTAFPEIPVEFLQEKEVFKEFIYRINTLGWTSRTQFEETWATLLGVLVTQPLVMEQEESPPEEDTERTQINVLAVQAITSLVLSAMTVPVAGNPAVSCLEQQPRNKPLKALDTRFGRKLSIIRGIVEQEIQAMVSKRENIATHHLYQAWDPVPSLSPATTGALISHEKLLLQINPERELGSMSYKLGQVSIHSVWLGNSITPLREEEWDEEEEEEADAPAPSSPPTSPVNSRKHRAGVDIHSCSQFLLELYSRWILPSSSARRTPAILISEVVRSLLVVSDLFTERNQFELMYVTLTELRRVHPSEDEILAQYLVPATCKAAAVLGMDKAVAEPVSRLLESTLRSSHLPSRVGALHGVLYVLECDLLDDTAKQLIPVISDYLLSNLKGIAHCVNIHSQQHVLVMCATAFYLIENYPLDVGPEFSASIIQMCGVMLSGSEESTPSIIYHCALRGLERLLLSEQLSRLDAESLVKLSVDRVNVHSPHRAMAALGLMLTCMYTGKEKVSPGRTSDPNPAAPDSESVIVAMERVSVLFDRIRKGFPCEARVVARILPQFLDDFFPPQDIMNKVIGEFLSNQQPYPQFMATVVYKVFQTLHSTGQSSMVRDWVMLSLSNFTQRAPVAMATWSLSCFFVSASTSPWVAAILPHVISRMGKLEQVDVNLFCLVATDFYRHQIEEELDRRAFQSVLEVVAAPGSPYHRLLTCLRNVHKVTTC

Potency, active:
O=C1C2C3C=CC(C3)C2C(=O)N1CCCO (stereo not drawn) 89.1 µM
CCOc1ccc(S(=O)(=O)n2ccc(C)n2)c2ccccc12 56.2 µM
CCOC(=O)Cn1c(-c2ccccn2)nc2ccccc21 224 µM
Cc1nnc2sc(SCc3ccc(Cl)cc3)nn2c1=O 891 µM
CCOC(=O)c1c(NC(=O)C2=C(C)N=C(S)NC2c2ccc(F)cc2)sc(C)c1C (stereo not drawn) 112 µM
O=C(c1nc2nc(-c3ccccc3)cc(C(F)(F)F)n2n1)N1CCOCC1 112 µM
CN(C)CCN(C(=O)c1ccc(S(=O)(=O)N(C)C)cc1)c1nc2cc3c(cc2s1)OCCO3 141 µM
CCOC(=O)c1ccc(N2CN(CCc3ccccc3)CN=C2S)cc1 112 µM
